{"source": "the supplement of paper PMC7724964"}
{"biological_target": "T1, STAM 1-143 VHS (domain begin residue: 1, domain end residue: 143), Q92783", "T1 chain": "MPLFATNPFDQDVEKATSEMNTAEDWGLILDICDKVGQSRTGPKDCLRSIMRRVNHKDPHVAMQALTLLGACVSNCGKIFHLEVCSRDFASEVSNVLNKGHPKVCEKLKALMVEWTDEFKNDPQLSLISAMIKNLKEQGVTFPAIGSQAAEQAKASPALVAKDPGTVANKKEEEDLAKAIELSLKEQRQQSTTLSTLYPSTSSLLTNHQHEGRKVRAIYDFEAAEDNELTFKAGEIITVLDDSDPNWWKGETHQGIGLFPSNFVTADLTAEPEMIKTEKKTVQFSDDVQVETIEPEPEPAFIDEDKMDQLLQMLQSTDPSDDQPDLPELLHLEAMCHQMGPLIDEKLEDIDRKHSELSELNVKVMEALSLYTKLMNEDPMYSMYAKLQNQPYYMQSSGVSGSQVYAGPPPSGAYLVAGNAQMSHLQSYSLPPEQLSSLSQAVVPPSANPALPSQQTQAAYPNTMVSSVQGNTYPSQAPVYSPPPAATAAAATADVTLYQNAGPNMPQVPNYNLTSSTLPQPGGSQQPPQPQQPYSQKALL", "assay": "phage ELISA signal ratio (GST-PRM binding over GST background); higher = stronger binding of peptide-phage to the PRM", "in_short": "(§1)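 Approximately 48 individual clones from selection rounds 4 and 5 were tested by phage ELISA, and those scoring positive were sequenced. They came from five rounds of selecting an M13 phage library of randomized, cysteine-free, glycine-flanked hexadecapeptides on the gene-8 major coat protein against human peptide recognition domains fused to the C-terminus of glutathione S-transferase (GST) in 96-well plates. Each figure in the table is the ELISA signal on the GST-domain fusion relative to the signal on GST alone.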"}
{"binder": "TQFNMHDEALFMTKLF", "phage ELISA signal ratio": 19.2}
{"binder": "HESMVMFTDEFFQQYL", "phage ELISA signal ratio": 5.23}
{"binder": "NKHDTEEFMVRTFLSE", "phage ELISA signal ratio": 6.48}
{"binder": "PFDAWPIGWEIQQQYF", "phage ELISA signal ratio": 8.91}
{"binder": "EPYMIQVPWESHWDVH", "phage ELISA signal ratio": 9.25}
{"binder": "HSEIWLMTYLDSLAMY", "phage ELISA signal ratio": 13}
{"binder": "DQEWLSKPWQFWAMDM", "phage ELISA signal ratio": 4.69}
{"binder": "AYVWDDWVWTSLPWVE", "phage ELISA signal ratio": 6.69}
{"biological_target": "TLN1 309-401 IRS (domain begin residue: 309, domain end residue: 401), Q9Y490", "sequence (Q9Y490 whole entry)": "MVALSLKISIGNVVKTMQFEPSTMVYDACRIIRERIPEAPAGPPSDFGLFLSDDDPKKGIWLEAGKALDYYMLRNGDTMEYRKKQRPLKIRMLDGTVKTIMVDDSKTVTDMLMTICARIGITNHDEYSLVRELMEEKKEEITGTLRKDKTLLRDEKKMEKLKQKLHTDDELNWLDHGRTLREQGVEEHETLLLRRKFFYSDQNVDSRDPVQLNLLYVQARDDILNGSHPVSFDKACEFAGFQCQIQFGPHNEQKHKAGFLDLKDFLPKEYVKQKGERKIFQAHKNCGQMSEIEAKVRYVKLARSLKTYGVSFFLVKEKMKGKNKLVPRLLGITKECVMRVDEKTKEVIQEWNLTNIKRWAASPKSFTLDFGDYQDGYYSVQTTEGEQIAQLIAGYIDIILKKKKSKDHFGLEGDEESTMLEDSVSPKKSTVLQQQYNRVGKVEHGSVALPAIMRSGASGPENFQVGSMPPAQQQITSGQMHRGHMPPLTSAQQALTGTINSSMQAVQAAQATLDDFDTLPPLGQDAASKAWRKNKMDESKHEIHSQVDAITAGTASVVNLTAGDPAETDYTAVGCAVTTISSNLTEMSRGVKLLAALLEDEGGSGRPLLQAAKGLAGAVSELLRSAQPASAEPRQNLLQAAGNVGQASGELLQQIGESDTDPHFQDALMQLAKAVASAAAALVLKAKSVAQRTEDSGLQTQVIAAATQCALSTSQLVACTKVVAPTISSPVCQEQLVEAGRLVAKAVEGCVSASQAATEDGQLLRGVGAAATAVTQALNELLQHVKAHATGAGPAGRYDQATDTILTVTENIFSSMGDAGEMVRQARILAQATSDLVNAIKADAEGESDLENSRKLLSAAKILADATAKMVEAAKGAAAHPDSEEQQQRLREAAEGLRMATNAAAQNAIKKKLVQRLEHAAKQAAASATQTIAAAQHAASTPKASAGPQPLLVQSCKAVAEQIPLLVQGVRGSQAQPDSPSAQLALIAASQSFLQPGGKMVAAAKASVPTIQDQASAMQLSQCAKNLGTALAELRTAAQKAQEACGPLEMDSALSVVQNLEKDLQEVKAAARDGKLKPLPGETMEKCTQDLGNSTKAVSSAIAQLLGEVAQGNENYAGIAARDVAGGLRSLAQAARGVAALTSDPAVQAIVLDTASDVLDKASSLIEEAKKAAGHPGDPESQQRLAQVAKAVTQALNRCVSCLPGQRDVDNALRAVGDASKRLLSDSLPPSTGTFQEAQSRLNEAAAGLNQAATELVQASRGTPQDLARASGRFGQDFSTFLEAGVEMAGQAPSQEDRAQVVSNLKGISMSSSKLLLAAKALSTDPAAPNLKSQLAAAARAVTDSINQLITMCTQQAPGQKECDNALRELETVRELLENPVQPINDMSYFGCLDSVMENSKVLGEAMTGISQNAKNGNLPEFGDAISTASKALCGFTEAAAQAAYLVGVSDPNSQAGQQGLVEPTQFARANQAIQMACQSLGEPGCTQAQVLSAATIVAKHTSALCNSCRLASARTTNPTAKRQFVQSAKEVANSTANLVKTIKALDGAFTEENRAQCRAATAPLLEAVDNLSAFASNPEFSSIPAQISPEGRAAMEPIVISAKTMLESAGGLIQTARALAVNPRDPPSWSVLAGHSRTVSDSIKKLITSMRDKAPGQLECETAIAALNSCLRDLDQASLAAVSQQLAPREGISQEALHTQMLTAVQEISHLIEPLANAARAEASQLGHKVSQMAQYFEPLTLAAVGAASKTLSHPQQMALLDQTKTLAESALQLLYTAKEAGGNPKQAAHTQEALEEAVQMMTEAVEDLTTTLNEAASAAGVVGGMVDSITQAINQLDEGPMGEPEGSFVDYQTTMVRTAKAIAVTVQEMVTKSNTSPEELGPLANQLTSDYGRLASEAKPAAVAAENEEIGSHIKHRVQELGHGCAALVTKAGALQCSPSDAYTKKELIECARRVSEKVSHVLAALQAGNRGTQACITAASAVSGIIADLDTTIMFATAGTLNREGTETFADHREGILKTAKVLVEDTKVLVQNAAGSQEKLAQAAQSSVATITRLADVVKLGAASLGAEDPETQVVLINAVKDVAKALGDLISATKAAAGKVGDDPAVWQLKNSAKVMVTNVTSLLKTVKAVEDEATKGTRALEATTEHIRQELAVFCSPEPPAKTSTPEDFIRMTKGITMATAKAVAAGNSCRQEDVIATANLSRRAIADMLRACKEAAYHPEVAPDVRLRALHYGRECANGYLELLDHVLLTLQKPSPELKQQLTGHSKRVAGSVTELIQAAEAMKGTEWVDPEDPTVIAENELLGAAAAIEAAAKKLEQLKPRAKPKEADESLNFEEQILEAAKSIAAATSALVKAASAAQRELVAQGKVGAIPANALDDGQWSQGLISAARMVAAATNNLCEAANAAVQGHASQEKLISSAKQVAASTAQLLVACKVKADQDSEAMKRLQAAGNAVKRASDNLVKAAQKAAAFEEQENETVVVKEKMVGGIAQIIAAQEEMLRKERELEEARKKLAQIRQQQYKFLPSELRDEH", "assay": "phage ELISA signal ratio (GST-PRM binding over GST background); higher = stronger binding of peptide-phage to the PRM", "in_short": "as §1"}
{"binder": "EFTMNWQYPTQYNFIQ", "phage ELISA signal ratio": 15.3}
{"binder": "VETQWEQWQEYGLKFS", "phage ELISA signal ratio": 16.2}
{"biological_target": "TLN2 312-417 IRS (domain begin residue: 312, domain end residue: 417), Q9Y4G6", "sequence (Q9Y4G6 whole entry)": "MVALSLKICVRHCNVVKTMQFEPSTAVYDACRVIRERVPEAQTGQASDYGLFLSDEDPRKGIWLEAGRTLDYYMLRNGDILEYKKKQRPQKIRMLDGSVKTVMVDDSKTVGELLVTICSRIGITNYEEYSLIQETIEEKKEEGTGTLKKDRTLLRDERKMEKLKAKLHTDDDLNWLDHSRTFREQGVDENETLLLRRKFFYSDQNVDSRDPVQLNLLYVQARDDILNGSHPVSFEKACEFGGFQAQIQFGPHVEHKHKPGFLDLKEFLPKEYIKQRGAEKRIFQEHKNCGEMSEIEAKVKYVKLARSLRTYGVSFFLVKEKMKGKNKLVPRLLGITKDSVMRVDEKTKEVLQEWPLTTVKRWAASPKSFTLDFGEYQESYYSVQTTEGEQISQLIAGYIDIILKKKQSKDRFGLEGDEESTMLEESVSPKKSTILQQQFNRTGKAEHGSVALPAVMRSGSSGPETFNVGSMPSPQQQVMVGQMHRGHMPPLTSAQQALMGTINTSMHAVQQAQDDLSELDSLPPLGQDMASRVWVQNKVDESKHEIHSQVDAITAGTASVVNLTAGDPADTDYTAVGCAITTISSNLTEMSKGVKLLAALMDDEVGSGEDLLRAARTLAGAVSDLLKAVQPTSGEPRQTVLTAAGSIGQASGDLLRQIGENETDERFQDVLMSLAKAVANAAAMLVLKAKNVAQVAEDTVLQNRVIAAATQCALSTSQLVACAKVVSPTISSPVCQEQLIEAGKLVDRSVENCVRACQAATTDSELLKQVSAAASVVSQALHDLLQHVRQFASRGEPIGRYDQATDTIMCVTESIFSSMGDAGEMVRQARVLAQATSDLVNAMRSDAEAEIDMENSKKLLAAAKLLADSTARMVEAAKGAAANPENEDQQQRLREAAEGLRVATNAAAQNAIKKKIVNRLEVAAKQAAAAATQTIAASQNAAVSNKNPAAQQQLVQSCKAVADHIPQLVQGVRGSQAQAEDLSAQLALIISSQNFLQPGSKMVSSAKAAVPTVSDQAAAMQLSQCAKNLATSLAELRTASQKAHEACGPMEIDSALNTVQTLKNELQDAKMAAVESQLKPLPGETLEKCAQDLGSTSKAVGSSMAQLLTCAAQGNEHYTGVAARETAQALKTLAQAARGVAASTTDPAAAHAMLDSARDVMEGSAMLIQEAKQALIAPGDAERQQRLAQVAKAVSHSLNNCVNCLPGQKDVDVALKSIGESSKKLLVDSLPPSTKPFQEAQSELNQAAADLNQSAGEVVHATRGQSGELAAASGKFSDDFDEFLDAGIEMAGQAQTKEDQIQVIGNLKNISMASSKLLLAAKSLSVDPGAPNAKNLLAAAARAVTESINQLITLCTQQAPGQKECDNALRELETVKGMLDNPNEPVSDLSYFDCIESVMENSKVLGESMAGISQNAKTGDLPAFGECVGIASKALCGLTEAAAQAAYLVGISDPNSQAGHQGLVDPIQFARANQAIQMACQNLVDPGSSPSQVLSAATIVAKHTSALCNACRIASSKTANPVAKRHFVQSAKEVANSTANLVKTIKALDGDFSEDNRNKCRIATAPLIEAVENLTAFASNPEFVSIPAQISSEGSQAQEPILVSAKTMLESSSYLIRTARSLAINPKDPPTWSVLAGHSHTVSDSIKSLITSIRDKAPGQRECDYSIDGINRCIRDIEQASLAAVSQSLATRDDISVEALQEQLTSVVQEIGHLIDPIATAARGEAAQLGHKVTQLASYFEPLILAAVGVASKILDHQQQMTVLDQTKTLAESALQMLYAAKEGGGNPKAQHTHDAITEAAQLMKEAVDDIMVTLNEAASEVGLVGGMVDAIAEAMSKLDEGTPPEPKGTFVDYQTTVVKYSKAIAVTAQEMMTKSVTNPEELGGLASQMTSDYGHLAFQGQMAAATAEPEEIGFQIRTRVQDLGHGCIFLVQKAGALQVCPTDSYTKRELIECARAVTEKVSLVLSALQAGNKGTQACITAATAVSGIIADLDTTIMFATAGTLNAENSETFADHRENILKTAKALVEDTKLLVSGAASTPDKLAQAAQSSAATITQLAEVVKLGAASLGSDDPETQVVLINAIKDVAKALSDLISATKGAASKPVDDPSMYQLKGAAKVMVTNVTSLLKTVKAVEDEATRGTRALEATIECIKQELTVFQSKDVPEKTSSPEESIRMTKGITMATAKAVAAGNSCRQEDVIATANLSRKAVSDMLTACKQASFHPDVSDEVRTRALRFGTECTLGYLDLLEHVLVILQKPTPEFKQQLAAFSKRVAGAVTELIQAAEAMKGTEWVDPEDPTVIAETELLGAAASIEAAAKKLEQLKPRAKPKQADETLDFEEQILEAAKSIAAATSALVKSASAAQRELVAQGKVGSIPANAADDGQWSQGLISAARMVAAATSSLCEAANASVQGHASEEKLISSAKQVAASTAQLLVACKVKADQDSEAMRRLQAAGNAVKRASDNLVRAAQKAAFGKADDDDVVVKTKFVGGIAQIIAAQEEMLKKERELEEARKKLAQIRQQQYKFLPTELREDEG", "assay": "phage ELISA signal ratio (GST-PRM binding over GST background); higher = stronger binding of peptide-phage to the PRM", "in_short": "as §1"}
{"binder": "MEWVEVYTKTDYAFPP", "phage ELISA signal ratio": 17.8}
{"binder": "QNNFIQLQEWHWLEGW", "phage ELISA signal ratio": 11.2}
{"binder": "NENGSYEEHLAWTWGF", "phage ELISA signal ratio": 17.6}
{"binder": "WDLNAQVEHMWQYGIA", "phage ELISA signal ratio": 15.9}
{"biological_target": "T2, SPSB2 26-221 SPRY (domain begin residue: 26, domain end residue: 221), Q99619", "T2 chain": "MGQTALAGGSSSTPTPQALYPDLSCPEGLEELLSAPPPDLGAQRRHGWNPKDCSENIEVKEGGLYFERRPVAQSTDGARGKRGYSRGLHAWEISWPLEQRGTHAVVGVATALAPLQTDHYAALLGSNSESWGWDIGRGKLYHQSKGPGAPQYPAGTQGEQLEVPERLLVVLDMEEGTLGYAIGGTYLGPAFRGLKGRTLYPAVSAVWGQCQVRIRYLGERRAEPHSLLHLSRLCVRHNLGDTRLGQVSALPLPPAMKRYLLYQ", "assay": "phage ELISA signal ratio (GST-PRM binding over GST background); higher = stronger binding of peptide-phage to the PRM", "in_short": "as §1"}
{"binder": "EYTLDENANMEQLWEV", "phage ELISA signal ratio": 35.8}
{"binder": "HLEQDWNGNWLMNEKD", "phage ELISA signal ratio": 41.2}
{"binder": "MDFTDVNGNLLNAFTA", "phage ELISA signal ratio": 38.3}
{"binder": "WDLDWAVSDHNGNVMV", "phage ELISA signal ratio": 41.6}
{"binder": "PARDINNNAATAYINV", "phage ELISA signal ratio": 39.5}
{"binder": "GFEFHPVYDWNNNIQK", "phage ELISA signal ratio": 36.6}
{"binder": "YEIMENNNWLNNAGVF", "phage ELISA signal ratio": 40.1}
{"binder": "MDWNNNWNHSLESTQN", "phage ELISA signal ratio": 36.1}
{"biological_target": "T3, TDRD1 261-449 TUDOR (domain begin residue: 261, domain end residue: 449), Q9BXT4", "T3 chain": "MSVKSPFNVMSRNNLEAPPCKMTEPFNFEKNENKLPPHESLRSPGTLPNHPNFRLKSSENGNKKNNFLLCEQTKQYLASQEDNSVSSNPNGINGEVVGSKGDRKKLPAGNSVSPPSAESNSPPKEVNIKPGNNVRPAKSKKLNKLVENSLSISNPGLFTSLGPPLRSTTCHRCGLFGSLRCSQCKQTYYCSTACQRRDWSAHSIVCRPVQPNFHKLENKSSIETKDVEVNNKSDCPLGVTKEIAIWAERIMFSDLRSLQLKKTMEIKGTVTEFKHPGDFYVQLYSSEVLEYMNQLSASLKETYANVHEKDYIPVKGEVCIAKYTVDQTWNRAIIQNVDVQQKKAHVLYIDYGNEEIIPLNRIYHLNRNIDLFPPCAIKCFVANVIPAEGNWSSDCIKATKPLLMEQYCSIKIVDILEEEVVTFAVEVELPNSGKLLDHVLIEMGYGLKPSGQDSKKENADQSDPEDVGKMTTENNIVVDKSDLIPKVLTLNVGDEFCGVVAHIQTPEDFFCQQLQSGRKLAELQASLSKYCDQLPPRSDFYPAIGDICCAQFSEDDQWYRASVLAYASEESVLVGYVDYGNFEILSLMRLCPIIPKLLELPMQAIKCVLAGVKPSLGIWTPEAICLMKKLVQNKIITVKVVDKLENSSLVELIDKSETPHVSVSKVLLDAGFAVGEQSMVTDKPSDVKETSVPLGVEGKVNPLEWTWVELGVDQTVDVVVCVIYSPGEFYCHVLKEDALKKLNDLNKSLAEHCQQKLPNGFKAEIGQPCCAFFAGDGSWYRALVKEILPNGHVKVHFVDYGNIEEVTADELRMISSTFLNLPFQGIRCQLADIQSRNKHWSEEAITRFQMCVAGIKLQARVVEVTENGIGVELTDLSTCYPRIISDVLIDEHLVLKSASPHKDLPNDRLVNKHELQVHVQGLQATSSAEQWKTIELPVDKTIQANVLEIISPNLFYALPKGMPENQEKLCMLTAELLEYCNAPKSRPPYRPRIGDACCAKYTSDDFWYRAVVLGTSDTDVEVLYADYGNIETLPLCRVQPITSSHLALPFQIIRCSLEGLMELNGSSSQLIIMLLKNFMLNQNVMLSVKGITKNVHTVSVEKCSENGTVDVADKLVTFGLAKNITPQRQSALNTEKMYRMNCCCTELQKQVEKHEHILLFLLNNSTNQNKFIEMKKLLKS", "assay": "phage ELISA signal ratio (GST-PRM binding over GST background); higher = stronger binding of peptide-phage to the PRM", "in_short": "as §1"}
{"binder": "MPLHEWEAGWPWEVVG", "phage ELISA signal ratio": 7.35}
{"biological_target": "T4, TERF1 58-268 TRF (domain begin residue: 58, domain end residue: 268), P54274", "T4 chain": "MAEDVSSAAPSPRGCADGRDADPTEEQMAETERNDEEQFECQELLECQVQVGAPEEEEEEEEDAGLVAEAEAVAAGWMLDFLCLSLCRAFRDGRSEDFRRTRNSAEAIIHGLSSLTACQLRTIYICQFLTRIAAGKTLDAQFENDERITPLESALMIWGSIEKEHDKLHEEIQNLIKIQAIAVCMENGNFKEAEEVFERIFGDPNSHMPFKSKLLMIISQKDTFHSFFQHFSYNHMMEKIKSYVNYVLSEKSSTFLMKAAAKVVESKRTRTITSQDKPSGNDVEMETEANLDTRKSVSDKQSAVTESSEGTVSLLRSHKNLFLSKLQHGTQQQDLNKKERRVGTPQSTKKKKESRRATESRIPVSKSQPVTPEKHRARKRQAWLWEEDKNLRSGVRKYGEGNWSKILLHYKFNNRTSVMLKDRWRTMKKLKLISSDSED", "assay": "phage ELISA signal ratio (GST-PRM binding over GST background); higher = stronger binding of peptide-phage to the PRM", "in_short": "as §1"}
{"binder": "MLFDDEAMYNWQWHLM", "phage ELISA signal ratio": 12.2}
{"binder": "SFPLEFTTDYMYNLMA", "phage ELISA signal ratio": 18.2}
{"biological_target": "T5, SPSB4 1-273 SPRY (domain begin residue: 1, domain end residue: 273), Q96A44", "T5 chain": "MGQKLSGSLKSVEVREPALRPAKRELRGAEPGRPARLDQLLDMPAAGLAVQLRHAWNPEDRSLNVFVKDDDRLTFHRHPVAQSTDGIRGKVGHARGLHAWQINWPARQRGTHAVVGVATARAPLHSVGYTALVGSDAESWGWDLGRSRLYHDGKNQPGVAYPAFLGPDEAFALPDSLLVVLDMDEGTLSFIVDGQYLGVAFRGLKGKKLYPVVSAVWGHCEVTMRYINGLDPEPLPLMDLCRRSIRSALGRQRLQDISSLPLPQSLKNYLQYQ", "assay": "phage ELISA signal ratio (GST-PRM binding over GST background); higher = stronger binding of peptide-phage to the PRM", "in_short": "as §1"}
{"binder": "MVQDSINNNNWLVPWV", "phage ELISA signal ratio": 7.42}
{"binder": "QMDYNQNMPSIQWARE", "phage ELISA signal ratio": 8.15}
{"binder": "WDFVGEWDSNNNTVTR", "phage ELISA signal ratio": 7.05}
{"biological_target": "T6, TDRKH 290-430 TUDOR+SNase (domain begin residue: 290, domain end residue: 430), Q9Y2W6", "T6 chain": "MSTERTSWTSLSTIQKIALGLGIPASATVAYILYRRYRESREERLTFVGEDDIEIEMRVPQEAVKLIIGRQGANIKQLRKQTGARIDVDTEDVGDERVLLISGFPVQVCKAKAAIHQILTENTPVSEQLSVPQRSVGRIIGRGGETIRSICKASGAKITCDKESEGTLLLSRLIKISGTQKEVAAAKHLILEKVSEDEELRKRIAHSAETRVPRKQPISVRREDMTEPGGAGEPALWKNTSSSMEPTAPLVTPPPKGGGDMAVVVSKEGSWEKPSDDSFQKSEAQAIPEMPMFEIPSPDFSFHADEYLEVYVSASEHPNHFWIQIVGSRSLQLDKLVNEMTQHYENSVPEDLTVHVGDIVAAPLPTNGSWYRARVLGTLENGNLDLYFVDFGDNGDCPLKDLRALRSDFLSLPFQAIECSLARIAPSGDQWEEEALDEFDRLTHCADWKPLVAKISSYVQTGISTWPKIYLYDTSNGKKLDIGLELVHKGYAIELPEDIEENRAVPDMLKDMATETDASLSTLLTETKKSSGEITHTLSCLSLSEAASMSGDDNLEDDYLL", "assay": "phage ELISA signal ratio (GST-PRM binding over GST background); higher = stronger binding of peptide-phage to the PRM", "in_short": "as §1"}
{"binder": "HELHGHLGPYGYPAGT", "phage ELISA signal ratio": 7.85}
